Experimental data published in ChEMBL document CHEMBL3988442, “University of Dundee, Small-Polar-MMV Screening Library” (2021).
Screen size: about 38,000 compounds; about 1,200 (3.2%) showed an effect of 50% or more. The median lay at about -58%. Shown is part of a subset that was picked to be rich in strong results.

The molecules below were run on Plasmodium falciparum (assay: Calibr Malaria Delayed Death Assay SOP). Settings: concentration 4.99e-06 (unit not given; other assays of the set use mol/L).
Type: functional, organism-based
Design: scale not given: in the data most compounds retested in dose-response had high values
For Cc1nc(CN2CCCC(NCc3ccc4c(c3)CCO4)C2)no1 (centres undefined), the “Percent Effect” value was -110.8%.
With COc1cccc([C@@H]2CCN(Cc3c[nH]c(C)n3)C[C@H]2O)c1 the “Percent Effect” value was -37.12%.
O=C(c1ccc(Cn2cccc2)cc1)N1CCN(CCO)CC1 was tested, and the “Percent Effect” value was -124.1%.
For O=C(Cc1n[nH]c(-c2cncc(Br)c2)n1)NCc1cccnc1, the “Percent Effect” value was -11.15%.
For Cn1ccc2c(ccn2CC(=O)Nc2ccc(Br)cc2)c1=O, the “Percent Effect” value was -82.23%.
In the case of Cc1ccc(N2CCC(C(=O)NC3CCc4nccn4C3)CC2)nc1 (centres undefined), the “Percent Effect” value was -14.8%.
In the case of CCCc1nc2c(c(C)c(C)n2CCN(C)C)c(N)c1CC, the “Percent Effect” value was 89.53%.
NC1CCCN(Cc2cccc(C(F)(F)F)c2)C1=O (centres undefined) was tested, and the “Percent Effect” value was -34.65%.
In the case of Cc1nc(NC(=O)C(C)n2ncc(Br)c2C)sc1C (centres undefined), the “Percent Effect” value was -53.19%.
With COc1ccc(OCCN(C)c2cc(C)nc(N)n2)cc1 the “Percent Effect” value was 62.66%.
COC[C@@]12CCO[C@@H]1CCN(C(=O)CCc1ccccc1Cl)C2 was tested, and the “Percent Effect” value was -39.1%.
With Cc1c(C)c(C)c2[nH]c(-c3cn(C4CCNCC4)nn3)nc2c1C the “Percent Effect” value was 30.06%.
In the case of Cc1nccn1CCCC(=O)N1CCC2(CCC(=O)N(C(C)C)C2)CC1, the “Percent Effect” value was -32.26%.
With Cc1cc(C[C@@H]2CCC[C@H]2NCc2ccc(C(F)(F)F)cc2)on1.O=C(O)CC(O)(CC(=O)O)C(=O)O the “Percent Effect” value was -14.83%.
With CCN(CC)C1CCN(C(=O)NCc2c(C)noc2C)CC1 the “Percent Effect” value was -63.79%.
Cn1ncc2c1CCCC2NCc1cccc(OC2CCCC2)c1 (centres undefined) was tested, and the “Percent Effect” value was 2.699%.
With CN(Cc1cccnc1)C1CC2(CCN(C(=O)c3ccnnc3)CC2)C1 the “Percent Effect” value was -29.79%.
In the case of Fc1ccc2c(c1)C1(CCNCC1)CC2OCC1CC1 (centres undefined), the “Percent Effect” value was 69.13%.
For CS(=O)(=O)CCCNC(=O)NC1CC(c2cccc(Cl)c2)C1 (centres undefined), the “Percent Effect” value was -17.33%.
O=C(O)C(F)(F)F.O=C(O)C(F)(F)F.O=C1NC2(CCN(Cc3ccoc3)CC2)CC1c1ccncc1 (centres undefined) was tested, and the “Percent Effect” value was -15.5%.
CN(C)c1ccc(C(=O)NCc2csc(Br)c2)cn1 was tested, and the “Percent Effect” value was -36.5%.
With CCOC1COC2(CCN(Cc3cccc(C)n3)CC2)C1.O=C(O)C(F)(F)F (centres undefined) the “Percent Effect” value was -37.49%.
In the case of CC(C)[C@@H]1CN(C2CCN(Cc3ccccc3)CC2)C[C@H]1NS(C)(=O)=O, the “Percent Effect” value was 2.556%.
O=C(NC[C@H]1OC[C@@H](N(CC2CC2)CC2CC2)[C@@H]1O)Nc1ccccc1 was tested, and the “Percent Effect” value was 64.49%.
For CCN1CCn2c(C)cnc2C12CCN(C(=O)Cc1ccccc1)CC2.O=C(O)C(F)(F)F.O=C(O)C(F)(F)F, the “Percent Effect” value was -58.2%.
With CCc1cc2c(N3CCCC(c4ccn[nH]4)C3)ncnc2s1 (centres undefined) the “Percent Effect” value was 10.63%.
For CC1c2ncc(COCC3CC3)n2CCN1C(=O)c1ccnnc1 (centres undefined), the “Percent Effect” value was 2.24%.
CS(=O)(=O)N1CCC2(CC1)CC(NCc1ccccn1)c1ccccc12 (centres undefined) was tested, and the “Percent Effect” value was 1.106%.
In the case of Cc1cc(Br)ccc1NCc1ccc(C(=O)N(C)C)[nH]1, the “Percent Effect” value was -35.81%.
For NC(=O)CCNCc1c(Cl)cccc1N1CCCC1, the “Percent Effect” value was 65.52%.
CC(NCC1CCN(CCO)CC1)c1ccc(F)c(Cl)c1 (centres undefined) was tested, and the “Percent Effect” value was 83.31%.
In the case of CCOc1ccc(Br)cc1-c1cc(N)[nH]n1.Cl, the “Percent Effect” value was -27.86%.
Cc1cccc2c(CCNC(=O)NCCC[S+](C)[O-])c[nH]c12 (centres undefined) was tested, and the “Percent Effect” value was -83.64%.
O=C(O)C(F)(F)F.c1ccc(N2CCCC3(CCN(Cc4cccs4)C3)C2)nc1 (centres undefined) was tested, and the “Percent Effect” value was 72.7%.
For CS(=O)(=O)N1C[C@@H]2CC[C@H](C1)N(C/C=C/c1ccc(F)cc1)C2, the “Percent Effect” value was -47.28%.
For OCCNc1nc(Nc2ccccc2)c2nccnc2n1, the “Percent Effect” value was -38.96%.
In the case of COc1ccccc1-c1ncc(CN2CCCC[C@H](N(C)C)C2)s1, the “Percent Effect” value was 69.91%.
With Cc1ccsc1C(Cc1ccccc1)NC(=O)CSCC(N)=O (centres undefined) the “Percent Effect” value was -15.45%.
O=C(O)C(F)(F)F.O=C(c1ccco1)N1C[C@H]2CCCN(Cc3ccc(F)cc3)[C@H]2C1 was tested, and the “Percent Effect” value was -36.52%.
With CN(Cc1cccnc1)CC1CC12CCCC2 (centres undefined) the “Percent Effect” value was -51.15%.
For Cn1cccc1C(=O)N1C[C@H]2CC[C@@H]1CN(Cc1cscn1)C2, the “Percent Effect” value was -15.16%.
In the case of Cc1nc(CN2CCCCC2Cn2cccn2)nc2ccccc12 (centres undefined), the “Percent Effect” value was 70.28%.
In the case of Cc1[nH]c(=O)[nH]c(=O)c1CN1CCCC(CCc2ccc(F)c(F)c2)C1 (centres undefined), the “Percent Effect” value was -43.91%.
N#CCSCCCN1CCN(C(=O)c2ccccc2F)CC1 was tested, and the “Percent Effect” value was -147%.
Nc1ncc(C(=O)N2CCN(c3nccs3)CC2)cc1Cl was tested, and the “Percent Effect” value was -61.47%.
In the case of CCc1c(C)sc2ncnc(N3CC[C@@H](N4CCC(O)CC4)[C@H](O)C3)c12, the “Percent Effect” value was 74.53%.
With Cc1ccc(N2CCC(N3C[C@@H](CN(C)C)[C@@H](CO)C3)CC2)cc1 the “Percent Effect” value was 0.06165%.
CCN1CCC(CNC(=O)NCc2cc(-c3ccc(C)cc3)no2)C1 (centres undefined) was tested, and the “Percent Effect” value was -139.2%.
In the case of COCC[C@]1(O)CCN(Cc2nc(C(C)C)cs2)C[C@H]1C, the “Percent Effect” value was -100.7%.
In the case of CC(C)c1nnc2n1CC(CNCc1cccnc1)CC2 (centres undefined), the “Percent Effect” value was -95.11%.
In the case of OCC1COCCN(Cc2cc(C3CCCCC3)no2)C1 (centres undefined), the “Percent Effect” value was -120.4%.
COc1cc(CN(CCCN(C)C)Cc2ccccn2)cc2c1OCO2.O=C(O)CC(O)(CC(=O)O)C(=O)O was tested, and the “Percent Effect” value was 79.66%.
For O=C(C(CNCc1cccs1)c1ccccc1)N1CCOCC1 (centres undefined), the “Percent Effect” value was 4.238%.
With CCN(C)C[C@@H]1CN(Cc2cccc(O)c2)C[C@@H]1CO the “Percent Effect” value was -20.19%.
For CN(C)[C@@H]1CCN(c2ncc(F)cn2)[C@H]1Cc1cccnc1.O=C(O)C(F)(F)F.O=C(O)C(F)(F)F, the “Percent Effect” value was -22.18%.
For CSCC(=O)NC1(c2cccc(Cl)c2)CC1, the “Percent Effect” value was -138.1%.
For NS(=O)(=O)c1cnn(CCC(=O)N(Cc2ccccc2)C2CC2)c1, the “Percent Effect” value was -42.03%.
CC(C)N(CCNC(=O)c1ccc(S(=O)(=O)NC2CC2)cc1)C(C)C was tested, and the “Percent Effect” value was 3.108%.
Cn1ccnc1CNC[C@H]1Cn2cc(-c3ccccc3)nc2CO1 was tested, and the “Percent Effect” value was 55.94%.
Cc1cc(C)nc(N(C)CCN(C)C2CCCC2)n1 was tested, and the “Percent Effect” value was 27.63%.
In the case of O=C1CC(N2CCN(c3ccc(F)cc3)CC2)C(=O)N1Cc1cccs1 (centres undefined), the “Percent Effect” value was -39.99%.
With O=C(CO)N1C[C@H]2CN(Cc3cccc(F)c3)C(=O)[C@H]2C1 the “Percent Effect” value was -121.2%.
Cc1nc(C)c(CNCC2CCCn3ccnc32)s1 (centres undefined) was tested, and the “Percent Effect” value was -88.04%.
In the case of O=C(CCc1ccco1)NS(=O)(=O)N1CCOc2ccccc21, the “Percent Effect” value was -129.3%.
For CCC(=O)N1CCc2onc(CNS(C)(=O)=O)c2C1, the “Percent Effect” value was -110.9%.
In the case of CCc1c(C)sc2nc3n(CCN(C)C)nc(SC)n3c(=O)c12, the “Percent Effect” value was 13.06%.
With Cc1cn2c(n1)C(CNCC1=Cc3cc(Cl)ccc3OC1)CCC2 (centres undefined) the “Percent Effect” value was 87.8%.
In the case of O=C1CC2(CCN(CCCF)CC2)CN1Cc1cc(F)cc(F)c1, the “Percent Effect” value was 33.68%.
With CN(Cc1ccco1)[C@@H]1CN(Cc2cccs2)C[C@@H]2CCCO[C@@H]21.O=C(O)C(F)(F)F.O=C(O)C(F)(F)F the “Percent Effect” value was 64.28%.
With COc1cc(NC(=O)c2ccc(Cl)cc2F)c(C(=O)N(C)C)cc1OC the “Percent Effect” value was -107.3%.
In the case of CC(c1ccc(-n2cncn2)cc1)N(C)Cc1ccccn1 (centres undefined), the “Percent Effect” value was -93.37%.
For CCC(NC(=O)CCCN1CCCCC1)c1cn2cccnc2n1 (centres undefined), the “Percent Effect” value was -61.92%.
With O=C(O)C(F)(F)F.O=C(O)C(F)(F)F.c1csc(CN2CCCC3(COCCN(c4cnccn4)C3)C2)c1 (centres undefined) the “Percent Effect” value was 45.61%.
With Cc1cnn(CCNCc2ccc(F)cc2Cl)c1 the “Percent Effect” value was -82.03%.
Fc1cnc(N2CCCC3(CCN(Cc4ccco4)C3)C2)nc1.O=C(O)C(F)(F)F.O=C(O)C(F)(F)F (centres undefined) was tested, and the “Percent Effect” value was 77%.
Cc1ccnc(CC(C)N(C)c2cc(C3CCNCC3)nc(C)n2)c1 (centres undefined) was tested, and the “Percent Effect” value was -104.4%.
With CC(C(=O)NN1CCOCC1)n1nc(C(F)(F)F)c(Cl)c1C1CC1 (centres undefined) the “Percent Effect” value was -94.38%.
With Cc1cc(C)cc(NC(=O)CC2CN(Cc3ccccc3)CCO2)c1 (centres undefined) the “Percent Effect” value was -128.2%.
With Cc1c(C)n(Cc2ccncc2)c2nc3c(c(N)c12)CCCC3 the “Percent Effect” value was -16.59%.
In the case of CN(Cc1ccncc1)Cc1nccn1Cc1ccccc1, the “Percent Effect” value was -44.2%.
With COc1cc(C(C)NCc2scnc2C)ccc1SC(F)F (centres undefined) the “Percent Effect” value was 16.99%.
CC(C)(C)c1nc(CN(Cc2ccccc2Cl)C2CCCC2)no1 was tested, and the “Percent Effect” value was -109.5%.
With Cc1cc(NC(=O)C(C#N)Cc2cnn(C)c2C)no1 (centres undefined) the “Percent Effect” value was -0.6706%.
For CC(C)c1nn(C)c(N(C)C)c1CNC1CCc2cc(F)ccc21.Cl (centres undefined), the “Percent Effect” value was -3.129%.
In the case of Cc1csc(N2CCCN(C(=O)Cc3ccc(C)s3)CC2)n1, the “Percent Effect” value was -98.4%.
For Cc1noc([C@@H]2CCO[C@@H]3CCN(Cc4nccs4)C[C@@H]32)n1, the “Percent Effect” value was -49.2%.
For Cc1ccc(C(=O)N2CCC3(CCC(=O)N(CC(C)O)C3)CC2)c(O)c1 (centres undefined), the “Percent Effect” value was -27.05%.
In the case of Cc1nc(C)c2c(n1)CCN(Cc1ccco1)CC2, the “Percent Effect” value was -20.07%.
Cc1cnccc1-c1cc(NCCO)nc2[nH]ccc12 was tested, and the “Percent Effect” value was -75.39%.
CC(NC(=O)N1CCCCCC1)c1ccc(S(N)(=O)=O)cc1 (centres undefined) was tested, and the “Percent Effect” value was -106.8%.
For FC1(F)CCN(Cc2ccncc2)CC12CCN(c1cccnc1)C2.O=C(O)C(F)(F)F.O=C(O)C(F)(F)F.O=C(O)C(F)(F)F (centres undefined), the “Percent Effect” value was 15.13%.
In the case of c1cncc(NCCNC2CCSCC2)c1, the “Percent Effect” value was -16.36%.
CN(C)c1nc(N)nc(CN2CCC(c3nc4ccccc4o3)CC2)n1 was tested, and the “Percent Effect” value was 8.177%.
For Cc1cc(NCCNc2cccnc2)nc(-c2ccccc2O)n1, the “Percent Effect” value was -179.2%.
CCOC1CC2(CCN(CCO)CC2)c2ccc(C)cc21 (centres undefined) was tested, and the “Percent Effect” value was 16.18%.
In the case of Cc1n[nH]cc1CNC(=O)Nc1cccc(OCC(F)(F)F)c1, the “Percent Effect” value was -36.62%.
CC(C)(C)c1noc(CCC(=O)N2CCN(Cc3ccc(Cl)s3)CC2)n1 was tested, and the “Percent Effect” value was -118.6%.
Cc1nc(N2CCCC2)nc2c1CCN(Cc1nccn1C)CC2.O=C(O)C(F)(F)F was tested, and the “Percent Effect” value was -65.41%.
In the case of O=C(CN1CC(c2ccccc2)CC1=O)N1CCN(c2nccs2)CC1 (centres undefined), the “Percent Effect” value was -33.46%.
For Cl.N#Cc1ccc(CNCC2(c3ccccc3)CCOCC2)cc1, the “Percent Effect” value was 82.55%.
With CC1(NC(=O)Cc2csc(-c3cccc(Cl)c3)n2)CCS(=O)(=O)C1 (centres undefined) the “Percent Effect” value was -114.6%.
For CC(C)c1n[nH]c(C(=O)Nc2cc[nH]n2)c1Br, the “Percent Effect” value was -216.8%.
In the case of CCn1nc(C)c2ccn(CC(=O)NC(C)C)c(=O)c21, the “Percent Effect” value was -79.05%.
CCN1CCC2(CC1)CC(COC)N(Cc1csc(C)n1)C2.O=C(O)C(F)(F)F.O=C(O)C(F)(F)F (centres undefined) was tested, and the “Percent Effect” value was -25.47%.
CCCNS(=O)(=O)c1ccc2[nH]c(=O)cc(C)c2c1 was tested, and the “Percent Effect” value was -19.76%.
CN1CCN(c2ccc(Cl)cc2NC(=O)c2ccco2)CC1 was tested, and the “Percent Effect” value was 41.12%.
COCCn1ccnc1CN1CCc2[nH]cnc2C1c1ccccn1 (centres undefined) was tested, and the “Percent Effect” value was -16.31%.
In the case of CC(C)(C)n1cc(C2=CCN(CCNC(N)=O)CC2)cn1, the “Percent Effect” value was -173.3%.
Cc1cc(N2CCCC3(CN(C)C(=O)O3)C2)c2cc3c(cc2n1)OCO3 (centres undefined) was tested, and the “Percent Effect” value was -65%.
